“And” between values parts separate entries of the source, which are not always exact repeats. Equal values may be shown once. Results filed as inconclusive are left out. More than one record can exist for a structure, and the calls need not agree. The source made the active and inactive calls. Unless noted, the call rests on the fitted dose curve.

Assay [1] in a line: Nuclear factor erythroid 2-related factor 2/antioxidant responsive element (Nrf2/ARE) small molecule agonists: qHTS cell viability counter screen in human keratinocytes (AID 1919968; active means well fitted curve in the direction sought with a large enough effect in the repeat runs; an effect the other way counts as inactive or inconclusive; further: nearly all actives have a fitted effect of over 55% in size). Put shortly: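 Seed 1,500 KeratinoSens cells per well, then incubate 5 h at 37 C/5% CO2. Add compounds in DMSO and incubate 23 h. Add CellTiter-Fluor, wait 1 h and read fluorescence.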
The nature of assay [2]: Nuclear factor erythroid 2-related factor 2/antioxidant responsive element (Nrf2/ARE) small molecule agonists: luciferase reporter gene qHTS assay in human keratinocytes (AID 1919969). Further: nearly all actives have a fitted effect of over 35% in size. Further: potency means the concentration at half of the fitted maximal effect. In general terms: A reporter such as luciferase makes a cellular process visible.
The target in assay [3] is Gonadotropin-releasing hormone receptor (Homo sapiens) (UniProt P30968). The assay is described as follows: Human gonadotropin-releasing hormone receptor (GnRHR) small molecule agonists, calcium flux assay in GnRHR-HEK293 cells (AID 1920063). Further: nearly all actives have a fitted effect of over 35% in size. Summed up:
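Cells: HEK293 stably expressing human GnRHR. Steps: overnight (18 h) culture, 1 h calcium dye loading at 37 C, compound addition, kinetic fluorescence read at 480/540 nm. Each compound tested at 15 concentrations in triplicate.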

The target in assay [4] is KiSS-1 receptor (Homo sapiens) (UniProt Q969F8). The assay is described as follows: Human kisspeptin (KISS1R) small molecule agonists, calcium flux assay in KISS1R-HEK293 cells (AID 1920064; active means well fitted curve in the direction sought with a large enough effect in the repeat runs; an effect the other way counts as inactive or inconclusive). Put shortly: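 Cells plated and incubated 18 h; dye added, 1 h at 37 C; compounds in DMSO pinned in; signal read at 480/540 nm every second for 3 min. Each compound tested at 15 concentrations in triplicate.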
In general terms: Calcium assays in cells follow changes in intracellular calcium, usually with a dye or a luminescent sensor.

Assay [5] in a line: G protein-coupled receptor (GPCR) small molecule agonists, calcium flux assay: HEK293 wild type cell line counter screen (AID 1920065). Put shortly: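 Counter-screen of the Tox21 10K library for non-specific calcium release: dye-loaded cells received compounds in DMSO and were monitored by kinetic fluorescence (480/540 nm, 3 min). Fifteen concentrations, run in triplicate.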

Assay [6] in a line: p53 small molecule agonists, cell-based qHTS assay with human liver microsomes (AID 1963577).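 Further: p53 response element beta-lactamase reporter cells with liver microsomes plus NADPH.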 Put shortly:
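p53RE-bla cells; 5 h settle, 37 C/5% CO2; cpd + HLM 0.5 mg/mL + NADPH 0.5 mg/mL (final); 16 h 37 C; LiveBLAzer 2 h RT dark; fluorescence readout.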
A general note: qHTS replaces the single test concentration by a dilution series.

Assay [7] is described as follows: p53 small molecule agonists, cell-based qHTS assay with rat liver microsomes (AID 1963578). Summed up: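 Rat liver microsome activation: microsomes 0.5 mg/mL, NADPH 0.5 mg/mL final; p53RE-bla cells, 16 h 37 C; LiveBLAzer readout, 2 h RT dark.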
Assay [8] is described as follows: p53 small molecule agonists, cell-based qHTS assay with human liver microsomes: qHTS cell viability counter screen (AID 1963579). Further: nearly all actives have a fitted effect of over 45% in size. Put shortly:
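Luminescent CellTiter-Glo read-out, 30 min at room temperature, gauged cytotoxicity in p53RE-bla cells exposed 16 h at 37 C to DMSO-dissolved compounds with metabolic activation by human liver microsomes and NADPH, each 0.5 mg/mL final.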

Assay [9] can be described thus: p53 small molecule agonists, cell-based qHTS assay with rat liver microsomes: qHTS cell viability counter screen (AID 1963580). Further: nearly all actives have a fitted effect of over 45% in size. Summed up:
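p53RE-bla HCT-116 cells were exposed 16 h at 37 C to compounds with rat liver microsomes (0.5 mg/mL) and NADPH (0.5 mg/mL). Viability was measured in the same wells as ATP content by CellTiter-Glo luminescence.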

Assay [10] can be described thus: p53 small molecule agonists, cell-based qHTS assay: qHTS cell viability counter screen (AID 1963581). Further: nearly all actives have a fitted effect of over 45% in size. Summed up: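 Cells: HCT-116 with p53 response element-driven beta-lactamase. Treatment: 16 h, 37 C, compounds in DMSO. Read: CellTiter-Glo luminescence after 30 min RT.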
Assay [11] in a line: p53 small molecule agonists, cell-based qHTS assay (AID 1963582; active means well fitted activation curve with a large enough effect in the signal ratio in the repeat runs, not every such curve was filed as active; the % refers to the signal ratio). Summed up:
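Quantitative HTS in p53RE-bla cells: after a 5 h settling period, compounds delivered in DMSO were left on cells for 16 h at 37 C, and reporter induction was measured as fluorescence following 2 h substrate loading.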

In assay [12] the target is 5-hydroxytryptamine receptor 2A (Homo sapiens) (UniProt P28223). The assay is described as follows: 5-hydroxytryptamine receptor 2A (HTR2A) small molecule antagonists, cell-based qHTS assay (AID 1963586). Further: nearly all actives have a fitted effect of over 45% in size. Further: potency means the concentration at half of the fitted maximal effect. Summed up:
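Antagonist-mode intracellular calcium assay: DOI (4 nM) added after 5 min compound pre-incubation at room temperature to dye-loaded HTR2A-CHO cells. Fluorescence followed for 3 min, sampled every second.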

For assay [13] the target is unchanged. Description: 5-hydroxytryptamine receptor 2A (HTR2A) small molecule agonists, cell-based qHTS assay (AID 1963587). Further: nearly all actives have a fitted effect of over 30% in size. Put shortly:
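CHO cells stably expressing human HTR2A, plated 18 h, loaded with calcium dye 1 h at 37 C. Agonist mode: compounds added and intracellular calcium fluorescence recorded kinetically for 2 min at 1 sec intervals.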

The target of assay [14] is Muscarinic acetylcholine receptor M1 (Homo sapiens) (UniProt P11229). Description: Cholinergic receptor muscarinic 1 (CHRM1) small molecule antagonists, cell-based qHTS assay (AID 1963588). Further: nearly all actives have a fitted effect of over 40% in size. Summed up:
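CHRM1-CHO calcium-flux assay, antagonist mode. Cells were seeded 18 h, dye-loaded 1 h at 37 C and given compound for 5 min at RT, then acetylcholine was added at 50nM. FDSS fluorescence was read 3 min; 15 concentrations, three runs.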

Assay [15] has the same target. The assay is described as follows: Cholinergic receptor muscarinic 1 (CHRM1) small molecule agonists, cell-based qHTS assay (AID 1963589). Further: nearly all actives have a fitted effect of over 35% in size. Summed up:
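Agonist-mode qHTS in CHO cells stably carrying human muscarinic M1. Intracellular calcium is tracked by fluorescence every second after compound transfer; each compound runs at 15 concentrations in three independent runs.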

Assay [16] in a line: cAMP Responsive Elements (CRE) small molecule agonists, cell-based qHTS assay (AID 1963590). Summed up:
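Agonist mode qHTS in CRE-bla HEK 293T cells: compounds dosed from DMSO for 3 h at 37 C/5% CO2, followed by LiveBLAzer B/G FRET substrate for 2 h at room temperature.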

Assay [17] can be described thus: cAMP Responsive Elements (CRE) small molecule antagonists, cell-based qHTS assay (AID 1963591; active means well fitted inhibition curve with a large enough effect in the signal ratio in the repeat runs, not every such curve was filed as active; the % refers to the signal ratio). Put shortly: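 Antagonist mode: test compounds are co-incubated with the adenylyl cyclase activator NKH477 (0.25 uM final) on CRE-bla HEK293T cells for 3 h at 37 °C, followed by LiveBLAzer substrate loading.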
Assay [18] has as its target Beta-2 adrenergic receptor (Homo sapiens) (UniProt P07550). The assay is described as follows: Adrenergic beta2 receptor (ADRB2) small molecule antagonists, cell-based qHTS assay (AID 1963592). Further: series mostly up to about 92 µM; nearly all actives have a fitted effect of over 50% in size. Put shortly: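 Cells (CHO, stable ADRB2 overexpression) incubated 18-20hr at 37C; compounds added from DMSO; agonist mix (1nM isoproterenol, 100uM IBMX, 25uM Ro-20-1724) added; 0.5hr RT; d2-cAMP and anti-cAMP-cryptate added; 1hr RT; 665/615 nm read.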

The target of assay [19] is D(2) dopamine receptor (Homo sapiens) (UniProt P14416). Description: Dopamine D2 receptor (DRD2) small molecule agonists, cell-based qHTS assay (AID 1963594). Further: nearly all actives have a fitted effect of over 35% in size. Summed up:
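HEK293 cells stably expressing human DRD2, pre-treated with PDE inhibitor Ro20-1724 (0.1 mM final) and compound 10 min at room temperature, then stimulated with NKH477 (200nM […]) for 30 min. cAMP read by HTRF (665/620 nm).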

The target is the same in assay [20]. The assay is described as follows: Dopamine D2 receptor (DRD2) small molecule antagonists, cell-based qHTS assay (AID 1963595; active means well fitted inhibition curve with a large enough effect in the signal ratio in the repeat runs, with a control signal flat; the % refers to the signal ratio). Summed up:
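HEK293 cells stably expressing DRD2 were preincubated with 0.1 mM Ro20-1724, then with compound for 10 min at room temperature. Cells were stimulated with 200 nM NKH477 plus 12 nM quinpirole for 30 min, and cAMP was read by HTRF.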

Sequence of 5-hydroxytryptamine receptor 2A (Homo sapiens) (P28223 whole entry, looked up): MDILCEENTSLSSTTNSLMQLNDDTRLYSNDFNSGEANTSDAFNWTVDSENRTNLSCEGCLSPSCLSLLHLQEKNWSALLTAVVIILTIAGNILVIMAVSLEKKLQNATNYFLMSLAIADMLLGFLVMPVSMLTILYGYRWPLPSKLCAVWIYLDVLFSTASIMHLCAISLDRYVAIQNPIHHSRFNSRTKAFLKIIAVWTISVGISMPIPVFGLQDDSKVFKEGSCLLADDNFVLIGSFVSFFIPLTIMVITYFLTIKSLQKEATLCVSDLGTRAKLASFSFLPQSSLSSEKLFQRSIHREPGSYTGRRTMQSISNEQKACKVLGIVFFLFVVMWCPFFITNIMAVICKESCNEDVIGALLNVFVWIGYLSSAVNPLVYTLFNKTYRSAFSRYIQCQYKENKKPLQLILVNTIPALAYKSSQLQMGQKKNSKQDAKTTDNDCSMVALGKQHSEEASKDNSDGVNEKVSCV
Sequence of D(2) dopamine receptor (Homo sapiens) (P14416 whole entry, looked up): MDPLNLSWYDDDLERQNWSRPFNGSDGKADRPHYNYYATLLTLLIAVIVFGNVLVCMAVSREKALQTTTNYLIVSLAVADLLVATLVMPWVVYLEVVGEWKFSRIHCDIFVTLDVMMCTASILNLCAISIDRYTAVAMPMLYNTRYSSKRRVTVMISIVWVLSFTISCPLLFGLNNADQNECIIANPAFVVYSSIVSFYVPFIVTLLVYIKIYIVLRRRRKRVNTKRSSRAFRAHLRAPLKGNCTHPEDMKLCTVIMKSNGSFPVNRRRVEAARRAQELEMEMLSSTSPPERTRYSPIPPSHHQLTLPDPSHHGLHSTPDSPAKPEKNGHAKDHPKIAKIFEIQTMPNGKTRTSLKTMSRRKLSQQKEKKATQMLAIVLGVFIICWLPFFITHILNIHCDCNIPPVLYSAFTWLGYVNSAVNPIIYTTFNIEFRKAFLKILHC
Sequence of Muscarinic acetylcholine receptor M1 (Homo sapiens) (P11229 whole entry, looked up): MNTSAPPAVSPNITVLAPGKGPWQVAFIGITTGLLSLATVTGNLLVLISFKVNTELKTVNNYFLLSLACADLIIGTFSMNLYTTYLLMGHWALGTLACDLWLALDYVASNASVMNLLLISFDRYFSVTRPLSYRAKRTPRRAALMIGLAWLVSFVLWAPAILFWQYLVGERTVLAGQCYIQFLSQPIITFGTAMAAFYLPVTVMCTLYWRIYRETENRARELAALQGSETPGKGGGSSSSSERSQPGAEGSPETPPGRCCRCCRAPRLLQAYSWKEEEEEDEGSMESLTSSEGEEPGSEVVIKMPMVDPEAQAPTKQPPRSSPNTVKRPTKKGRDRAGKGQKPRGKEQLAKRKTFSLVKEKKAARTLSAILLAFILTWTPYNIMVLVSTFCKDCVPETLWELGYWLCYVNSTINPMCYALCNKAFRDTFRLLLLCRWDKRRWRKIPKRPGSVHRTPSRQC
Sequence of KiSS-1 receptor (Homo sapiens) (Q969F8 whole entry, looked up): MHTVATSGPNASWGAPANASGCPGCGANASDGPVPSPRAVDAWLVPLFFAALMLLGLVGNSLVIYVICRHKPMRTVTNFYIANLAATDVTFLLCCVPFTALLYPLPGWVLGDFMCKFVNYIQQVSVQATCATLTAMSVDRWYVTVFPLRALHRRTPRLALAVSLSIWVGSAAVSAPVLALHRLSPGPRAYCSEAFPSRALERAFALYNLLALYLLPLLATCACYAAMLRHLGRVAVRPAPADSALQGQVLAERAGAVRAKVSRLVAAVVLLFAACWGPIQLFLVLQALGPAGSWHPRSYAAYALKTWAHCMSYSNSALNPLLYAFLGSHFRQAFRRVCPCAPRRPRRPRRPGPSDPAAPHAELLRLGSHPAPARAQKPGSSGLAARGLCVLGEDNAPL
Sequence of Gonadotropin-releasing hormone receptor (Homo sapiens) (P30968 whole entry, looked up): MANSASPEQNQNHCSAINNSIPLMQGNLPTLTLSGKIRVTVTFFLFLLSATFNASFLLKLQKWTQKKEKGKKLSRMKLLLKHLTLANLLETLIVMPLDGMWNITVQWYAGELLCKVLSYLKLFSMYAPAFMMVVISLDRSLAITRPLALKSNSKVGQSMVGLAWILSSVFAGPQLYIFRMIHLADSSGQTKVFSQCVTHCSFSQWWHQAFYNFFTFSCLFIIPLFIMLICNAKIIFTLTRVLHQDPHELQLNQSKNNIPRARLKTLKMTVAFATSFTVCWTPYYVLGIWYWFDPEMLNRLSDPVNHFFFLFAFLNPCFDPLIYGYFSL
Sequence of Beta-2 adrenergic receptor (Homo sapiens) (P07550 whole entry, looked up): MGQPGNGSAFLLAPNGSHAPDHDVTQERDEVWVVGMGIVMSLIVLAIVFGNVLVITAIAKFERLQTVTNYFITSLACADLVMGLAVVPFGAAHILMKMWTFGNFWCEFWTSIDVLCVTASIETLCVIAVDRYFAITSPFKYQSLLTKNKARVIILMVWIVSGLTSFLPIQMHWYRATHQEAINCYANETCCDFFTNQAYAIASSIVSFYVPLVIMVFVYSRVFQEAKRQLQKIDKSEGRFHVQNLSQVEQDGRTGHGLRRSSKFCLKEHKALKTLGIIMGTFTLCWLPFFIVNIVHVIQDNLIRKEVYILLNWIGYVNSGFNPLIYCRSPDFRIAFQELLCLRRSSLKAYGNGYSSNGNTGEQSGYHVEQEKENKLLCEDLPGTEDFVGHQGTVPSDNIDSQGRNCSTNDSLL

As to `CC(C)C(=O)OCC(C)(C)C(OC(=O)C(C)C)C(C)C` (centres undefined), the Potency result in assay [1], in [2], in assay [3], in assay [4], in assay [5] and in assay [6] was “inactive” each time. Also, the Potency result in assay [7], in assay [8], in assay [9], in assay [10], in assay [11] and in assay [12] was “inactive” in each case. Also, the Potency result in assay [13], in assay [14], in [15], in [16], in assay [17] and in assay [18] was “inactive” each time. Besides, the Potency entry in [19] and in [20] was “inactive” each time.
For `CCNc1nc(NC(C)C)nc(OC)n1`, the Potency entry in assay [1], in [2], in assay [3], in [4], in assay [5] and in assay [6] was “inactive” in each case. Further, the Potency entry in [7], in assay [8], in assay [9], in assay [10], in [11] and in assay [12] was “inactive” throughout. Further, the Potency entry in [13], in assay [14], in assay [15], in assay [16], in assay [17] and in [18] was “inactive” throughout. Also, the Potency result in [19] and in assay [20] was “inactive” throughout.
`OCCOc1ccccc1`: the Potency entry in assay [1], in [2], in assay [3], in assay [4], in [5] and in assay [6] was “inactive” each time. Further, the Potency entry in assay [7], in assay [8], in assay [9], in assay [10], in [11] and in assay [12] was “inactive” throughout. Further, the Potency entry in assay [13], in assay [14], in assay [15], in assay [16], in assay [17] and in assay [18] was “inactive” each time. In addition, the Potency entry in [19] and in assay [20] was “inactive” each time.
`COC(C)(C)C`: the Potency entry in assay [1], in [2], in [3], in assay [4], in assay [5] and in assay [6] was “inactive” in each case. Besides, the Potency entry in assay [7], in assay [8], in assay [9], in assay [10], in assay [11] and in assay [12] was “inactive” throughout. Moreover, the Potency result in [13], in [14], in [15], in assay [16], in assay [17] and in assay [18] was “inactive” in each case. The Potency entry in assay [19] and in assay [20] was “inactive” each time.
Take `c1ccc(-c2ccccc2)cc1`: the Potency entry in [1], in assay [2], in assay [3], in assay [4], in [5] and in assay [6] was “inactive” in each case. Also, the Potency result in [7], in [8], in [9], in assay [10], in assay [11] and in assay [12] was “inactive” each time. Further, the Potency entry in assay [13], in [14], in assay [15], in assay [16], in [17] and in assay [18] was “inactive” each time. For the same compound, in [19], the Potency entry was “inactive”.
For `c1ccc(C2CO2)cc1` (centres undefined), the Potency result in [1], in [2], in assay [3], in assay [4], in assay [5] and in assay [6] was “inactive” throughout. Moreover, the Potency entry in assay [7], in [8], in assay [9], in assay [10], in assay [11] and in assay [13] was “inactive” each time. The Potency entry in assay [14], in [15], in assay [16], in [17], in assay [18] and in assay [19] was “inactive” each time. The Potency result in [20] was “inactive”. In [12], the Potency is 4.8 nM (active) and inactive.
Turning to `Cc1ccc(N)c(N)c1`, the Potency result in [1], in [3], in assay [4], in assay [5], in assay [6] and in assay [7] was “inactive” throughout. The Potency result in assay [8], in assay [9], in [10], in assay [11], in assay [12] and in [13] was “inactive” each time. For the same compound, the Potency entry in assay [14], in assay [15], in assay [16], in [17], in [18] and in assay [19] was “inactive” each time. The Potency result in assay [20] was “inactive”. In addition, in assay [2], the Potency is 4.87 µM (active) and 68.6 µM (active).

The values are drawn from PubChem BioAssay (Tox21).
